Values joined by “and” are separate entries in the source; they are usually repeats but may differ in a detail not shown here. Equal entries are not always repeated. Hit rate of the full screen: of about 360,000 compounds, about 1,600 (0.44%) were called active.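 Rule for the calls: active = every replicate showing at least 50% inhibition; inconclusive = mean inhibition at least 50% but not in every replicate; inactive = the rest.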 For the sample, actives were picked, then their nearest neighbours and some compounds at random. More than one record can exist for a structure, and the calls need not agree.
target: DNA repair protein RAD52 homolog (Homo sapiens) (UniProt P43351); test: RAD52 DNA annealing inhibitors, primary screen, biochemical, FRET, single point, set 2 (AID 651710); conditions: recombinant RAD52 DNA annealing, FRET fluorescence; at 18.7 µM; stronger effect = higher value
Sequence (P43351 whole entry, looked up): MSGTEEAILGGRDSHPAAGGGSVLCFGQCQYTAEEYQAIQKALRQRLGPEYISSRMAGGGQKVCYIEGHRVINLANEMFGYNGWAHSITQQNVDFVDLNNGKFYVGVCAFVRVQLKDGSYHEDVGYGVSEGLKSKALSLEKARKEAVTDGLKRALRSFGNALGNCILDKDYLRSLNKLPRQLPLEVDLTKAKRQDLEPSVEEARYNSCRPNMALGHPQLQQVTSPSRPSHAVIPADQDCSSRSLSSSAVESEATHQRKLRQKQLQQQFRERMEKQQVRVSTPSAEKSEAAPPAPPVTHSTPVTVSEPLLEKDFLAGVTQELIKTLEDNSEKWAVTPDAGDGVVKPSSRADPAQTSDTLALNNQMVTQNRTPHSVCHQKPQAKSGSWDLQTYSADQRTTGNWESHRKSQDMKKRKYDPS

| Structure (SMILES) | inhibition |
| --- | --- |
| COCC(=O)N1CC(=O)N2[C@H](CO)[C@@H](c3ccc(-c4ccncc4)cc3)[C@H]2C1 | -7.77% (inactive) |
| CC(=O)N(C)C[C@@H]1Oc2cc(-c3ccncc3)ccc2S(=O)(=O)N([C@@H](C)CO)C[C@H]1C | 3.3% (inactive) |
| COC(=O)N(C)C[C@@H]1OCc2cnnn2CCCC(=O)N([C@@H](C)CO)C[C@@H]1C | 0.525% (inactive) and 0.31% (inactive) |
| Cc1ccc(S(=O)(=O)N2C[C@H](O)COC[C@@H]3O[C@@H](CC(=O)NCC4CCCCC4)CC[C@H]32)cc1 | 37.6% (inactive) |
| COc1ccccc1C#Cc1ccc([C@H]2[C@H](CO)N3CCCCN(C(=O)C4CCC4)C[C@@H]23)cc1 | -21.5% (inactive) |
| NCCCCCC(=O)N/N=C/c1ccc2nccnc2c1 | 87.9% (active) |
| C[C@@H]1CCCCO[C@H](CN(C)Cc2ccccc2)[C@H](C)CN([C@@H](C)CO)C(=O)c2cc(NS(=O)(=O)c3ccccc3)ccc2O1 | 7.51% (inactive) |
| CO[C@H]1CN(C)C(=O)c2cc(NC(=O)Nc3ccccc3F)ccc2OC[C@H](C)N(C)C[C@H]1C | 4.64% (inactive) |
| Nc1ccc(OCC(O)C[n+]2ccc(CCS(=O)(=O)[O-])cc2)cc1 (stereo unspecified) | 58.1% (active) |
| CN(C)CC(=O)N1[C@H](CO)[C@@H](c2ccc(-c3cccc(C(=O)N(C)C)c3)cc2)[C@@H]1C#N | -31.9% (inactive) |
| CC=Cc1ccc2n(c1=O)C[C@@H]1[C@@H](CO)[C@H](C(=O)N(C)C)[C@H]2N1CCc1ccccc1 (mixture of isomers) | -10.1% (inactive) |
| COCC(=O)N1CC(=O)N2[C@H](C1)[C@H](c1ccc(C#CC3CCCCC3)cc1)[C@@H]2CO | 6.1% (inactive) |
| COc1ccccc1S(=O)(=O)N1C[C@@H]2N[C@H](C1)C2c1ccc(-c2cccc(C)c2)cc1 (stereo partly specified) | 56.8% (active) and 37.8% (inactive) |
| O=C(C[C@@H]1C=C[C@@H](NC(=O)C2CCC2)[C@H](CO)O1)NCC1CC1 | -2.1% (inactive) |
| Cc1cccc(C(=O)OC(C)CN2CCN(C)CC2)c1 (stereo unspecified) | -5.75% (inactive) |
| CN(C)CCNC(=O)c1ccc(Cl)c2cc3ccccc3nc12 | 94.5% (active) |
| COc1cccc(S(=O)(=O)N2C[C@@H]3N[C@H](C2)C3c2ccc(-c3cccc(C(=O)N(C)C)c3)cc2)c1 (stereo partly specified) | 10.5% (inactive) and 16.9% (inactive) |
| Cc1ccc(C(=O)N/C(=C\c2ccc(F)cc2)C(=O)NCCN2CCOCC2)cc1 | -4.68% (inactive) |
| O=C(NCCc1ccccn1)c1cc(-c2ccc(Cl)cc2)nc2ccccc12 | -15.9% (inactive) |
| COCCNc1nc(NCc2ccc(NC(C)=O)cc2)c2sccc2n1 | -6.25% (inactive) |
| COc1ccc(-c2ccc([C@@H]3[C@@H](CO)N4CCCCN(C(=O)NC(C)C)C[C@H]34)cc2)cc1 | 0.301% (inactive) |
| O=C(C1CCCC1)N1[C@H](CO)[C@@H](c2ccccc2)C12CN(CCC(F)(F)F)C2 | 6.31% (inactive) |
| COCC(=O)Nc1ccc2c(c1)OC[C@H](C)N(Cc1ccccc1OC)C[C@@H](C)[C@@H](OC)CN(C)C2=O | 5.08% (inactive) |

| Structure (SMILES) | inhibition |
| --- | --- |
| CN(C)C(=O)C[C@@H]1C[C@H]2c3cc(NC(=O)Nc4ccccc4F)ccc3O[C@H]2[C@@H](CO)O1 | -10% (inactive) |
| O=C(C1CCCCC1)N1CC(=O)N2[C@H](CO)[C@@H](c3ccc(-c4ccccc4F)cc3)[C@@H]2C1 | -8.61% (inactive) |
| C[C@H]1CN([C@@H](C)CO)S(=O)(=O)c2ccc(-c3ccccc3)cc2O[C@H]1CN(C)C(=O)CC1CC1 | 5.01% (inactive) |
| CN(C)CC#Cc1ccc([C@H]2[C@H](CO)N3CCCCN(CC4CC4)C[C@@H]23)cc1 | 65.4% (active) |
| Cc1cccc(NC(=S)NC23CN4CN(CN(C4)C2)C3)c1 | 82.8% (active) |
| COc1ccc(C(=O)COC(=O)c2ccc([N+](=O)[O-])s2)cc1OC | -8.04% (inactive) |
| C[C@@H]1CCCCO[C@@H](CN(C)C)[C@@H](C)CN([C@H](C)CO)C(=O)c2cc(NC(=O)c3ccncc3)ccc2O1 | -19.4% (inactive) |
| CO[C@H]1CN(C)C(=O)c2ccc(NC(=O)c3cnccn3)cc2OC[C@H](C)N(C)C[C@@H]1C | 2.76% (inactive) |
| COc1ccc(-c2nn(-c3ccccc3)cc2/C=C\C(=O)N2CCOCC2)cc1[N+](=O)[O-] | -18.6% (inactive) |
| C[C@H](NC(=O)C[C@@H]1C=C[C@H](NC(=O)CN2CCOCC2)[C@H](CO)O1)c1ccccc1 | 3.29% (inactive) |
| O=C(C[C@H]1CC[C@H](NC(=O)Nc2ccccc2F)[C@@H](CO)O1)NCc1ccccc1 | -8.56% (inactive) |
| C[C@H](CO)N1C[C@H](C)[C@@H](CN(C)Cc2ccc(Cl)c(Cl)c2)Oc2ccc(NS(=O)(=O)c3ccccc3)cc2C1=O | -11.9% (inactive) |
| O=C1O[C@@H](c2ccccc2)[C@@H](c2ccccc2)N2[C@@H](c3ccccc3OCCO)[C@]3(C(=O)Nc4ccc(C#CC5(O)CCCCCC5)cc43)[C@@H](C(=O)N3CCCCCCC3)[C@H]12 | 6.97% (inactive) |
| Cc1cc2oc3ccc(NCCC4CCCN4C)cc3c(=O)c2cc1C (stereo unspecified) | 60.4% (active) |
| CCN(CC)CCOc1ccc2c(c1)C(=NNC(=O)c1ccccn1)c1cc(OCCN(CC)CC)ccc1-2 | 108% (active) |
| O=C(NCCCN1CCOCC1)c1cn(-c2ccccc2)nc1-c1ccc(F)cc1 | -2.27% (inactive) |
| CO[C@H]1CN(C)C(=O)c2ccc(NC(=O)Nc3ccccc3)cc2OC[C@@H](C)N(C(=O)CC2CC2)C[C@@H]1C | 7.81% (inactive) |
| C[C@H]1CN([C@@H](C)CO)C(=O)Cc2cc(NC(=O)Nc3ccc(F)cc3)ccc2O[C@@H]1CN(C)C(=O)NC1CCCCC1 | -2.6% (inactive) |
| COCCNC(=O)C[C@@H]1C[C@@H]2c3cc(NC(=O)Nc4ccc(C(F)(F)F)cc4)ccc3O[C@@H]2[C@@H](CO)O1 | 1.63% (inactive) |
| CCCNC(=O)N(C)C[C@@H]1Oc2ncc(C#CC(C)C)cc2C(=O)N([C@H](C)CO)C[C@H]1C | -2.25% (inactive) |
| COc1ccc(NC(=O)Nc2cccc3c2O[C@H](CN(C)C(=O)Nc2ccc(F)cc2)[C@@H](C)CN([C@@H](C)CO)C3=O)cc1 | -2.48% (inactive) |
| CN(C)C(=O)C[C@H]1CC[C@H](NC(=O)NC2CCCC2)[C@@H](CO)O1 | -3.59% (inactive) |
| S=C(NCCCc1cnc[nH]1)NCCCN(Cc1ccc(Cl)c(Cl)c1)c1ccc(Br)cn1 | -1.73% (inactive) |

— PubChem BioAssay AID651710 (Broad Institute, 2012)
